Hit rate of the full screen: of about 190,000 compounds, about 110 (0.058%) were called active. About 2% were inconclusive and are not listed. The entries come from a sample that favours actives as a whole. Values without a mark were called inactive.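 Rule for the calls: active = fluorescent GTP binding to Rab7 beads changed by at least 20 points from the 100% baseline, either direction, mostly lower; inconclusive = compound itself probably fluorescent, or too few beads counted; inactive = the rest.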

The assay deals with Rab7 GTPase wild type (dog), Bodipy-FL-GTP binding. As to the kind of experiment: wildtype dog Rab7 nucleotide binding alteration – biochemical, multiplex bead flow cytometry, primary screen (AID 758).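 Note: median green fluorescence of bound Bodipy-FL-GTP per Rab7 bead population.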 Particulars: GST-Rab7 beads, fluorescent GTP binding, at 10 µM, actives lie on both sides, untreated = 100%, excess cold GTP = 0%. For orientation: In flow cytometry, cells or beads pass a laser one at a time.
`CC1COc2ccccc2N1S(=O)(=O)c1ccccc1` (stereo unspecified): the GTP binding activity (percent of control) was 95%.
The result for `O=C(NCc1ccncc1)NC12CC3CC(CC(C3)C1)C2` reads 104%; that for `CC(C)N1CCC(N2CCN(Cc3cccnc3)CC2CCO)CC1` (stereo unspecified), 104%.
For `C/C(=N\Nc1nc(N2CCOCC2)nc(N2CCOCC2)n1)c1ccc([N+](=O)[O-])cc1`, the GTP binding activity (percent of control) is 96%.
For the compound `O=C(NNC(=O)C1C2CCC(C2)C1C(=O)O)c1ccc(Cl)cc1` (stereo unspecified), the GTP binding activity (percent of control) was 103%.
For `O=C(Nc1cccnc1)c1cccc(S(=O)(=O)N2CCCC2)c1`, the GTP binding activity (percent of control) was 94%.
For the compound `NC(=O)c1ccc(CN2CCC(Cc3ccccc3)CC2)cc1`, the GTP binding activity (percent of control) was 110%.
In the case of `CCCCN(C(=O)/C=C/c1ccco1)c1c(N)n(CC(C)C)c(=O)[nH]c1=O`, the GTP binding activity (percent of control) is 98%.
Regarding `CC1=CC=CN2C1=NC(=O)CC2(C)C(=O)N(CC(=O)NC1CCCC1)c1ccccc1C` (stereo unspecified), the GTP binding activity (percent of control) was 104%.
In the case of `O=C(c1cccc(S(=O)(=O)N2CCCC2)c1)N(Cc1ccco1)C1CCS(=O)(=O)C1` (stereo unspecified), the GTP binding activity (percent of control) was 97%.
As for `COc1ccc(/C=N/S(=O)(=O)c2ccccc2)cc1OC`, the GTP binding activity (percent of control) is 97%.
For `CC(OC(=O)c1ccccc1OCc1ccc(Cl)cc1)C(N)=O` (stereo unspecified), the GTP binding activity (percent of control) is 102%.
As for `CN(C)c1ccc(C2Nc3ccccc3C(=O)N2NS(=O)(=O)c2ccccc2)cc1` (stereo unspecified), the GTP binding activity (percent of control) is 95%.
For the compound `CCN(CC)C(=O)N(CC)Cc1ccccc1`, the GTP binding activity (percent of control) is 96%.
With `S=C(Nc1ccc2c(c1)OCO2)N1CCCC1` the figure was 104%; with `Cc1ccc(CN2CCN(Cc3ccc(OCCO)cc3)CC2CCO)o1` (stereo unspecified), 104%; with `OCCC1CN(Cc2cnc(-c3ccccc3)s2)CCN1CCc1ccccc1` (stereo unspecified), 106%.
As to `CN(CCc1cnn(C)c1)Cc1cn(C)nc1-c1ccccc1F`, the GTP binding activity (percent of control) is 100%.
Consider `COc1cccc(CN(C)CC(=O)Nc2ccccc2C(=O)Nc2ccccc2)c1`, for which the GTP binding activity (percent of control) is 105%.
Regarding `C=CCN(CC=C)S(=O)(=O)c1ccc(C(=O)Nc2nc3c(s2)CCc2ccccc2-3)cc1`, the GTP binding activity (percent of control) was 27% (active).
For the compound `CSc1ncccc1C(=O)NC1CCCCCC1`, the GTP binding activity (percent of control) was 100%.
In the case of `CCOCCCNCc1cc(Br)ccc1OCC`, the GTP binding activity (percent of control) is 95%.
As for `O=C(c1snnc1-c1ccccc1)N1CCOCC1`, the GTP binding activity (percent of control) was 100%.
For the compound `COc1ccccc1-c1nc(SC)n[nH]1`, the GTP binding activity (percent of control) was 97%.
In the case of `S=C(NCCc1ccccc1)N1CCn2cccc2C1c1ccncc1` (stereo unspecified), the GTP binding activity (percent of control) was 91%.
For the compound `CC(=O)NC(=S)NNC(=O)c1ccc(Br)cc1`, the GTP binding activity (percent of control) was 108%.
In the case of `Oc1ccc(-c2nncn2-c2ccccc2)cc1`, the GTP binding activity (percent of control) was 99%.
As for `COc1ccc2c(c1)CCC/C2=N\OC(=O)c1ccccc1F`, the GTP binding activity (percent of control) is 105%.
With `Cc1ccccc1NS(=O)(=O)CCCCC(Cl)(Cl)Cl` the figure was 96%; with `Cc1cccc(NS(=O)(=O)c2ccc(C)c(C(N)=O)c2)c1`, 102%; with `CCC(C)(C)NC(=O)CN(Cc1cccs1)C(=O)CNS(=O)(=O)c1ccc(F)cc1`, 98%.
Turning to `CCN(CC)S(=O)(=O)c1ccc(OC(C)C)c(N)c1`, the GTP binding activity (percent of control) was 107%.
In the case of `Cc1ccc(C2NC(C(=O)O)CS2)cc1` (stereo unspecified), the GTP binding activity (percent of control) is 103%.
With `COc1ccc(NS(=O)(=O)c2cc(NC(=O)CC(=O)c3ccc([N+](=O)[O-])cc3)ccc2C)cc1`, the GTP binding activity (percent of control) is 106%.
The result for `COC(=O)c1ccc(COC(=O)c2cnccn2)cc1` reads 105%.
The result for `C/C(CCc1ccccc1)=N\NC(=O)c1ccc(CN2CCOCC2)cc1` reads 103%.
On to `COc1cccc(C(O)Cc2nc3ccccc3n2C)c1OC` (stereo unspecified), for which the GTP binding activity (percent of control) is 96%.
Regarding `CC(C)CNC(=O)C(=O)NCc1ccccc1`, the GTP binding activity (percent of control) was 93%.
`O=C(CN1C(=O)c2cccc3cccc1c23)Nc1ccccc1`: the GTP binding activity (percent of control) is 98%.
Regarding `C/C(CC(=O)Nc1cccc(C(F)(F)F)c1)=N\NC(=O)C(=O)NCC(C)C`, the GTP binding activity (percent of control) was 96%.
The result for `CCOc1c(CNCc2ccc(C(=O)O)cc2)cccc1OC` reads 103%.
For the compound `CCOc1cc(/C=C2/C(=N)N3OC(C)=CC3=NC2=O)ccc1OC`, the GTP binding activity (percent of control) is 93%.
For the compound `NS(=O)(=O)c1ccc(NC(=S)Nc2ccc(Br)c(Cl)c2)cc1`, the GTP binding activity (percent of control) is 103%.
With `Cc1ccc(/C=N/NC(=O)Cn2ccc(C(F)(F)F)n2)o1` the figure was 105%; with `O=C(CCNC(=O)c1ccc([N+](=O)[O-])cc1)Nc1ccccc1N1CCOCC1`, 96%; with `COCCN(CCOC)S(=O)(=O)c1ccc(C(=O)Nc2nc3c(s2)CCc2ccccc2-3)cc1`, 99%.
With `CCOC(=O)C1(CCOc2ccccc2)CCN(C(=O)c2cncs2)CC1` the figure was 93%.
Take `Cc1cc([N+](=O)[O-])ccc1NC(=O)c1ccc(NC(=O)C(C)C)cc1`: the GTP binding activity (percent of control) is 98%.
For `CC(C)(C)NC(=O)COC(=O)c1cc(Cl)ccc1[N+](=O)[O-]`, the GTP binding activity (percent of control) is 102%.
For `COC(=O)C(=Nc1ccccc1)/C(C(=O)C(=O)N(C)c1ccccc1)=C(\O)c1ccc(Cl)cc1`, the GTP binding activity (percent of control) is 96%.
For the compound `Cc1cccc(Oc2c([N+](=O)[O-])c(=O)n(C)c3ccccc23)c1`, the GTP binding activity (percent of control) was 100%.
Regarding `CCn1c(SCc2ccccc2)nc2c(c1=O)SCC2`, the GTP binding activity (percent of control) is 94%.
Regarding `O=C(O/N=C(/c1ccccc1)c1ccncc1)c1ccccc1[N+](=O)[O-]`, the GTP binding activity (percent of control) is 95%.
Take `O=C(CN1CCCC1)N1CCN(c2ccccc2)CC1`: the GTP binding activity (percent of control) is 99%.
With `CCc1c(SCCC(=O)O)nc2ccccc2c1C`, the GTP binding activity (percent of control) is 99%.
With `CC1(C)CC(N(Cc2ccccc2)C(=O)Cc2ccccc2)CCO1` (stereo unspecified), the GTP binding activity (percent of control) is 101%.
In the case of `CC(=O)c1cccc(NC(=O)[C@@H](NC(N)=O)C(C)C)c1`, the GTP binding activity (percent of control) is 96%.
For `CCN(Cc1ccccc1)S(=O)(=O)c1cc(C(=O)O)ccc1OC`, the GTP binding activity (percent of control) was 107%.
The result for `COc1ccc(-c2[nH]ncc2CN(Cc2nccn2C)C(C)C)cc1F` reads 100%.
Take `COC(=O)CCC(=O)N1CCCC(CO)(Cc2ccccc2)C1` (stereo unspecified): the GTP binding activity (percent of control) is 98%.
The result for `O=C(CO/N=C/c1ccccc1OC(F)F)NC1CCCC1` reads 103%; that for `CC(CC(=O)Nc1ccccc1)n1ccnc1` (stereo unspecified), 96%.
With `COc1ccc(NC(=O)c2c(SC)nsc2SC)cc1` the figure was 103%; with `NS(=O)(=O)c1cccc(NC(=O)CN2CCCc3ccccc32)c1`, 93%; with `CC(C)CNC(=O)/C=C/C(=O)O`, 105%.
Consider `CCCCCC1CCC(c2nnc(SCC(C)=O)o2)CC1` (stereo unspecified), for which the GTP binding activity (percent of control) was 104%.
Turning to `CSc1cccc(NC(=S)N(Cc2ccccc2)Cc2ccccn2)c1`, the GTP binding activity (percent of control) is 104%.
As for `Cc1c(-c2cccc(Cl)c2)nc2ccccc2c1C(=O)OCC(=O)N(C)C1CCS(=O)(=O)C1` (stereo unspecified), the GTP binding activity (percent of control) is 105%.
`Cc1cccc(N2CCN(c3ccc(C(N)=O)cc3[N+](=O)[O-])CC2)c1C`: the GTP binding activity (percent of control) is 95%.
For the compound `O=[N+]([O-])c1cc(S(=O)(=O)CCCN2CCOCC2)ccc1F`, the GTP binding activity (percent of control) is 95%.
With `Cc1nnc(SCC(=O)NNC(=O)c2ccc(Cl)cc2)n1CC1CCCO1` (stereo unspecified) the figure was 100%; with `c1ccc2c(c1)OCCOCCOCCO2`, 99%; with `Cc1ccccc1NC(=O)c1nn(-c2ccc(F)c(F)c2)ccc1=O`, 95%.
Take `CC(=O)c1cc(C#N)c(SCC(=O)Nc2nccs2)nc1C`: the GTP binding activity (percent of control) is 96%.
On to `CN(C)C(=O)N1CCNCC1`, for which the GTP binding activity (percent of control) is 106%.
Turning to `O=C(N/N=C/c1ccc(OCC2COCCO2)cc1)c1ccc(Br)cc1` (stereo unspecified), the GTP binding activity (percent of control) was 108%.
`COc1cc(OC)cc(-c2nnc(SCC(=O)Nc3ccc(C(=O)O)cc3)s2)c1`: the GTP binding activity (percent of control) was 93%.
For `OCC1(Cc2ccccc2C(F)(F)F)CCN(Cc2cccc3cnccc23)CC1`, the GTP binding activity (percent of control) was 96%.
With `O=[N+]([O-])/C(N=Nc1ccccc1)=N\Nc1ccccc1` the figure was 101%; with `CCN(CC)CCNS(=O)(=O)c1ccc(/C=C/C(=O)O)cc1`, 98%.
On to `CCC(C)NC(=O)c1nn(C)c(=O)c2ccccc12` (stereo unspecified), for which the GTP binding activity (percent of control) is 103%.
As for `O=C(Cc1ccccc1Cl)N1CCN(c2ccccn2)CC1`, the GTP binding activity (percent of control) is 98%.
As for `CCCCn1c(N)c(N2CCOCC2)c(=O)n(CC(=O)NCCc2ccccc2)c1=O`, the GTP binding activity (percent of control) is 105%.
On to `C[C@H](NC(=O)c1ccccc1Cl)C(=O)OCCOc1cccc(Cl)c1`, for which the GTP binding activity (percent of control) is 94%.
Regarding `Cc1c(C(=O)O)nnn1-c1nonc1N`, the GTP binding activity (percent of control) was 97%.
For `CC1(C)C2CCC1(C)C(OC(=O)c1ccc(O)cc1)C2` (stereo unspecified), the GTP binding activity (percent of control) is 97%.
The result for `O=C(C1CCCO1)N(c1ccc(F)cc1)C1C=CS(=O)(=O)C1` (stereo unspecified) reads 103%.
For the compound `COc1ccc(-c2[nH]ncc2CN(C)Cc2cccnc2)c(F)c1`, the GTP binding activity (percent of control) was 96%.
The result for `Fc1cccc(CSc2nnc3ccc(-c4ccncc4)nn23)c1` reads 94%.
As to `O=C(NNC1=C(C(=O)C(F)(F)F)CCC1)c1ccncc1`, the GTP binding activity (percent of control) is 106%.
`CC(OC(=O)CCc1nc(=O)c2ccccc2n1C)C(=O)NCc1ccc2c(c1)OCO2` (stereo unspecified): the GTP binding activity (percent of control) is 97%.
The result for `COCCCNC(=S)NNC(=O)C(O)(c1ccccc1)c1ccccc1` reads 109%; that for `CCCN(CCC)CCCNC(=O)CNC(=O)c1nn(-c2ccc(OC)cc2)c(=O)c2ccccc12`, 95%.
With `COc1ccc(C(=O)NNc2cc(C)nc(NNC(=O)c3ccc(OC)cc3)n2)cc1` the figure was 102%.
Take `CC1CCN(S(=O)(=O)c2ccc(S(=O)(=O)NCc3cccnc3)cc2)CC1`: the GTP binding activity (percent of control) is 98%.
On to `CCCNS(=O)(=O)c1ccc(CCC(=O)N2CCCC2)cc1`, for which the GTP binding activity (percent of control) was 104%.
Consider `N#Cc1c(-c2ccc(F)cc2)nc(-c2ccccc2)[nH]c1=O`, for which the GTP binding activity (percent of control) is 93%.
With `O=C(Nc1ccccc1F)c1ccccc1-c1ccc(C(F)(F)F)cc1`, the GTP binding activity (percent of control) is 103%.
Take `CCOC(=O)c1ccc(NC(=O)c2cc(=O)[nH]c3ccccc23)cc1`: the GTP binding activity (percent of control) is 94%.
For `COc1ccc(CNC(=O)COC(=O)/C=C/c2ccc(S(=O)(=O)N3CCOCC3)cc2)cc1`, the GTP binding activity (percent of control) is 100%.
On to `Cc1ccc(NC(=O)c2ccc(Oc3ncccn3)cc2)cc1`, for which the GTP binding activity (percent of control) was 97%.

The values above are taken from PubChem BioAssay AID758 (NMMLSC, 2007).
